The source of these data is PubChem BioAssay (Tox21).

Inconclusive results are not listed. The source made the active and inactive calls. Unless noted, calls follow the shape of the full dose curve.

A short description of experiment [1]: Nuclear factor erythroid 2-related factor 2/antioxidant responsive element (Nrf2/ARE) small molecule agonists: qHTS cell viability counter screen in human keratinocytes (AID 1919968; active = well fitted curve in the direction sought with a large enough effect in the repeat runs; an effect the other way counts as inactive or inconclusive; also: nearly all actives have a fitted effect of over 55% in size; also: potency is read from the fitted curve at half-maximal effect). The essentials: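 KeratinoSens HaCaT cells, 1,500/well, preincubated 5 h, then exposed to compounds in DMSO for 23 h at 37 C/5% CO2. Viability read as CellTiter-Fluor fluorescence after 1 h, in the same wells as the ARE-luciferase read.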
A general note: Quantitative high-throughput screening tests each substance at several concentrations.

The target in experiment [2] is KiSS-1 receptor (Homo sapiens) (UniProt Q969F8). The experiment is described as follows: Human kisspeptin (KISS1R) small molecule agonists, calcium flux assay in KISS1R-HEK293 cells (AID 1920064; active = well fitted curve in the direction sought with a large enough effect in the repeat runs; an effect the other way counts as inactive or inconclusive). The essentials:
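HEK293 cells stably expressing human KISS1R were loaded with calcium dye for 1 h at 37 C, then given compound; fluorescence (Ex/Em 480/540) was read kinetically for 3 min. Fifteen concentrations, triplicate.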
Background: A change in cytosolic calcium serves as a functional read-out for many receptors and channels.

Experiment [3] can be described thus: G protein-coupled receptor (GPCR) small molecule agonists, calcium flux assay: HEK293 wild type cell line counter screen (AID 1920065). An outline of the steps: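 Wild-type HEK293 cells plated 18 h, loaded with calcium dye 1 h at 37 C, then compounds added in agonist mode (ATP as positive control). Kinetic fluorescence Ex/Em 480/540 recorded 3 min at 1 sec intervals; 15 concentrations, triplicate.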

Experiment [4] in a line: p53 small molecule agonists, cell-based qHTS assay with human liver microsomes (AID 1963577). An outline of the steps: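 p53RE-bla reporter cells were pre-incubated 5 h at 37 C, then treated with compounds plus human liver microsomes (0.5 mg/mL final) and NADPH (0.5 mg/mL final) for 16 h at 37 C. Beta-lactamase activity was read by LiveBLAzer fluorescence after 2 h at room temperature.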

Experiment [5] in a line: p53 small molecule agonists, cell-based qHTS assay with rat liver microsomes (AID 1963578). The essentials:
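p53RE-bla cells were exposed to compounds together with rat liver microsomes (0.5 mg/mL final) and NADPH (0.5 mg/mL final) for 16 h at 37 C, then read by LiveBLAzer beta-lactamase fluorescence after 2 h at room temperature.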

Experiment [6] can be described thus: p53 small molecule agonists, cell-based qHTS assay with human liver microsomes: qHTS cell viability counter screen (AID 1963579). Also: nearly all actives have a fitted effect of over 45% in size. Also: potency is read from the fitted curve at half-maximal effect. The essentials: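 p53RE-bla cells (4,000/well) were pre-incubated 5 h at 37 C, then given compounds in DMSO plus human liver microsomes (0.5 mg/mL final) and NADPH (0.5 mg/mL final) for 16 h at 37 C. Viability was read by CellTiter-Glo luminescence.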

Experiment [7] in a line: p53 small molecule agonists, cell-based qHTS assay with rat liver microsomes: qHTS cell viability counter screen (AID 1963580). Also: nearly all actives have a fitted effect of over 45% in size. The essentials: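 Intracellular ATP, by CellTiter-Glo luminescence, defines viability. HCT-116 p53RE-bla cells, 4,000 per well, were compound-treated in the presence of rat liver microsomes and NADPH for 16 h at 37 C.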
The nature of experiment [8]: p53 small molecule agonists, cell-based qHTS assay: qHTS cell viability counter screen (AID 1963581). Also: nearly all actives have a fitted effect of over 45% in size. Also: potency is read from the fitted curve at half-maximal effect. An outline of the steps: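 p53RE-bla HCT-116 cells, compounds added 5 h after plating and incubated 16 h at 37 C. Cytotoxicity measured in the same wells as intracellular ATP by CellTiter-Glo luminescence after 30 min at room temperature.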
Experiment [9] in a line: p53 small molecule agonists, cell-based qHTS assay (AID 1963582; active = well fitted activation curve with a large enough effect in the signal ratio in the repeat runs, not every such curve was filed as active; the % refers to the signal ratio). An outline of the steps: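 p53RE-bla reporter cells, compounds added in DMSO after 5 h plating, incubated 16 h at 37 C. Beta-lactamase read via 2 h room-temperature LiveBLAzer B/G FRET substrate, fluorescence intensity.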
Experiment [10] deals with 5-hydroxytryptamine receptor 2A (Homo sapiens) (UniProt P28223). Nature of the experiment: 5-hydroxytryptamine receptor 2A (HTR2A) small molecule antagonists, cell-based qHTS assay (AID 1963586). Also: nearly all actives have a fitted effect of over 45% in size. An outline of the steps:
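Antagonist-mode intracellular calcium assay: DOI (4 nM) added after 5 min compound pre-incubation at room temperature to dye-loaded HTR2A-CHO cells. Fluorescence followed for 3 min, sampled every second.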

Experiment [11] has the same target. The experiment is described as follows: 5-hydroxytryptamine receptor 2A (HTR2A) small molecule agonists, cell-based qHTS assay (AID 1963587). Also: nearly all actives have a fitted effect of over 30% in size. Also: potency is read from the fitted curve at half-maximal effect. The essentials:
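Kinetic calcium-flux fluorescence (2 min, 1 sec intervals) after compound addition in agonist mode. HTR2A-CHO cells were cultured 18 h, then dye-loaded 1 h at 37 C.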

Experiment [12] has as its target Muscarinic acetylcholine receptor M1 (Homo sapiens) (UniProt P11229). The experiment is described as follows: Cholinergic receptor muscarinic 1 (CHRM1) small molecule antagonists, cell-based qHTS assay (AID 1963588). Also: nearly all actives have a fitted effect of over 40% in size. The essentials: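 CHRM1-CHO calcium-flux assay, antagonist mode. Cells were seeded 18 h, dye-loaded 1 h at 37 C and given compound for 5 min at RT, then acetylcholine was added at 50nM. FDSS fluorescence was read 3 min; 15 concentrations, three runs.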

Experiment [13] shares this target. Nature of the experiment: Cholinergic receptor muscarinic 1 (CHRM1) small molecule agonists, cell-based qHTS assay (AID 1963589). Also: nearly all actives have a fitted effect of over 35% in size. The essentials: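 CHO cells stably expressing human CHRM1 were loaded with calcium dye for 1 h at 37 C, then compound was added in agonist mode. Intracellular calcium fluorescence was followed kinetically at 1 s intervals. Fifteen concentrations were tested in three independent runs.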

The nature of experiment [14]: cAMP Responsive Elements (CRE) small molecule agonists, cell-based qHTS assay (AID 1963590). An outline of the steps:
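CRE-bla HEK 293T cells, 2,000/well in DMEM with 10% dialyzed FBS and 25 mM HEPES, pre-incubated 18 h at 37 C, then exposed to compound 3 h at 37 C. Beta-lactamase reporter read with LiveBLAzer B/G FRET substrate after 2 h at room temperature.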

Experiment [15] can be described thus: cAMP Responsive Elements (CRE) small molecule antagonists, cell-based qHTS assay (AID 1963591; active = well fitted inhibition curve with a large enough effect in the signal ratio in the repeat runs, not every such curve was filed as active; the % refers to the signal ratio). The essentials:
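CRE-bla HEK293T cells plated 18 h, then given compound plus NKH477 at 0.25 uM final for 3 h at 37C. Beta-lactamase reporter read with LiveBLAzer B/G FRET substrate after 2 h at room temperature.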

The target in experiment [16] is Beta-2 adrenergic receptor (Homo sapiens) (UniProt P07550). Nature of the experiment: Adrenergic beta2 receptor (ADRB2) small molecule antagonists, cell-based qHTS assay (AID 1963592). Also: series mostly up to about 92 µM; nearly all actives have a fitted effect of over 50% in size. An outline of the steps: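 Cells (CHO, stable ADRB2 overexpression) incubated 18-20hr at 37C; compounds added from DMSO; agonist mix (1nM isoproterenol, 100uM IBMX, 25uM Ro-20-1724) added; 0.5hr RT; d2-cAMP and anti-cAMP-cryptate added; 1hr RT; 665/615 nm read.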
Sequence of Beta-2 adrenergic receptor (Homo sapiens) (P07550 whole entry, looked up): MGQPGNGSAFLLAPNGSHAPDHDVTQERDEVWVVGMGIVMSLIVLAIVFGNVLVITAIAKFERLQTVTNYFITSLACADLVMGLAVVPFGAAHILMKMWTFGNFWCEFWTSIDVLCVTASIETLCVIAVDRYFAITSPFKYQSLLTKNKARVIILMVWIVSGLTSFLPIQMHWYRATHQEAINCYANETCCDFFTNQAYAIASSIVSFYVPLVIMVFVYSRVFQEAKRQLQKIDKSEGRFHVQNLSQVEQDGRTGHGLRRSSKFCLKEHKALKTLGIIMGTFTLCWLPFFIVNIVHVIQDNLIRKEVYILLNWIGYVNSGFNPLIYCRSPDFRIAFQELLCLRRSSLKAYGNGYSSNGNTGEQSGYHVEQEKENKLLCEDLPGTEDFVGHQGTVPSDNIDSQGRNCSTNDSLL

Experiment [17] addresses D(2) dopamine receptor (Homo sapiens) (UniProt P14416). The experiment is described as follows: Dopamine D2 receptor (DRD2) small molecule antagonists, cell-based qHTS assay (AID 1963595; active = well fitted inhibition curve with a large enough effect in the signal ratio in the repeat runs, with a control signal flat; the % refers to the signal ratio). The essentials: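 Antagonist mode in DRD2-HEK293 cells: after compound addition with 0.1 mM Ro20-1724, cells received quinpirole (12 nM) and NKH477 (200 nM) for 30 min at room temperature; HTRF cAMP read after 1 h detection.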

The target in experiment [18] is Beta-2 adrenergic receptor (Homo sapiens) (UniProt P07550). The experiment is described as follows: Adrenergic beta2 receptor (ADRB2) small molecule agonists, cell-based qHTS assay (AID 1963593).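 Also: CHO cells stably overexpressing human ADRB2.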 The essentials: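 CHO cells stably over-expressing ADRB2 were plated overnight at 37C, then dosed with compounds plus a stimulation mix containing 100uM IBMX and 25uM Ro-20-1724 for 0.5hr at room temperature. cAMP was measured by HTRF competition, 1hr.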

The target of experiment [19] is D(2) dopamine receptor (Homo sapiens) (UniProt P14416). The experiment is described as follows: Dopamine D2 receptor (DRD2) small molecule agonists, cell-based qHTS assay (AID 1963594). Also: nearly all actives have a fitted effect of over 35% in size. The essentials: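 cAMP accumulation in DRD2-HEK293 cells measured by HTRF after 1 h detection; compounds added 10 min before NKH477 (200nM […]) forskolin-analogue stimulation, 30 min at room temperature, with Ro20-1724 present at 0.1 mM final.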
Sequence of D(2) dopamine receptor (Homo sapiens) (P14416 whole entry, looked up): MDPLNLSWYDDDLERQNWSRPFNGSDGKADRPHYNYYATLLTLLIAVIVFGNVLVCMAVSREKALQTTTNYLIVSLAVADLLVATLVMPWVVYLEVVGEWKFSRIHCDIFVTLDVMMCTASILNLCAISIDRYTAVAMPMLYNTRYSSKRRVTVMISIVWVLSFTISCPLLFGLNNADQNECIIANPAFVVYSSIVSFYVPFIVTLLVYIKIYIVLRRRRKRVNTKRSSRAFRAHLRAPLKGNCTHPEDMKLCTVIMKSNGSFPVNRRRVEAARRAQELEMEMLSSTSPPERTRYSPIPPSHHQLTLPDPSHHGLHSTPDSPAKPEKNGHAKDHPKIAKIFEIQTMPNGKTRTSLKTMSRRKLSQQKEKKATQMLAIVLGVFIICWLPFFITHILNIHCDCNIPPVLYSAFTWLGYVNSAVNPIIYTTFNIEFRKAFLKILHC

Experiment [20] can be described thus: Nuclear factor erythroid 2-related factor 2/antioxidant responsive element (Nrf2/ARE) small molecule agonists: luciferase reporter gene qHTS assay in human keratinocytes (AID 1919969; also: nearly all actives have a fitted effect of over 35% in size; also: potency is read from the fitted curve at half-maximal effect). (In a reporter assay the amount or activity of a reporter protein is the signal.)

Sequence of Muscarinic acetylcholine receptor M1 (Homo sapiens) (P11229 whole entry, looked up): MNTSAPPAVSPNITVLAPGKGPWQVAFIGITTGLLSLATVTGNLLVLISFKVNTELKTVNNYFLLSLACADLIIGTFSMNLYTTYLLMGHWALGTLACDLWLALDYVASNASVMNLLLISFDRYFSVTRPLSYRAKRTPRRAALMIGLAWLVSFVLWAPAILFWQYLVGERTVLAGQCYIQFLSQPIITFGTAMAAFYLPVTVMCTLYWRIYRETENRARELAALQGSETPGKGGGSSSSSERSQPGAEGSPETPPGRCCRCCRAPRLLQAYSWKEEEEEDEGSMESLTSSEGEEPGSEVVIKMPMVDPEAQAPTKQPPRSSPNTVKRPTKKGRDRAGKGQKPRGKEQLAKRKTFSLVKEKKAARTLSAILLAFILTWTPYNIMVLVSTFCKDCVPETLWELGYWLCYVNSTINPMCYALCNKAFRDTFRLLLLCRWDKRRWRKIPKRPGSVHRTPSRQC
Sequence of 5-hydroxytryptamine receptor 2A (Homo sapiens) (P28223 whole entry, looked up): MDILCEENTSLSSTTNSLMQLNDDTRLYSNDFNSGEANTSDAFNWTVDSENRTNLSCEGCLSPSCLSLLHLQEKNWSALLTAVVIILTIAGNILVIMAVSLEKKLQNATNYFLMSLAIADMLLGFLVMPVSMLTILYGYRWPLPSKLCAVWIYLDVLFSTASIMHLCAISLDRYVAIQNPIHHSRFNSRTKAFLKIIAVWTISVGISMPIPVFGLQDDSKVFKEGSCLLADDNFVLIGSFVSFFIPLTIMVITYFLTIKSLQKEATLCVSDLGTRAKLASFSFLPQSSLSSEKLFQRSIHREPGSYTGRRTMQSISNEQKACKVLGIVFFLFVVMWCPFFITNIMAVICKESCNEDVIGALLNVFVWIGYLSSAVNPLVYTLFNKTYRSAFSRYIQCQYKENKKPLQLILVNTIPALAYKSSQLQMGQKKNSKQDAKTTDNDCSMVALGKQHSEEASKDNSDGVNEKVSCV
Sequence of KiSS-1 receptor (Homo sapiens) (Q969F8 whole entry, looked up): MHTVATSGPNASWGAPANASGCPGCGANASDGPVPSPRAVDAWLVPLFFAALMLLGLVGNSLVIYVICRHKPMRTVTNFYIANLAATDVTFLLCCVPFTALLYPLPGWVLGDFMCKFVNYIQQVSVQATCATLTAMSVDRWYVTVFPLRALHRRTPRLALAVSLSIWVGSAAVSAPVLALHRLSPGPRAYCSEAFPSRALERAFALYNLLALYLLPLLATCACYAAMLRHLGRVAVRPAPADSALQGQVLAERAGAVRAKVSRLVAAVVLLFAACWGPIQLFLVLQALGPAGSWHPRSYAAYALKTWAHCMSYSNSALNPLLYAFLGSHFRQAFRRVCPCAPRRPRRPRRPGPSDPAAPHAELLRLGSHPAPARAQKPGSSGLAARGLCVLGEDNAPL

In the case of `N#CCCCC(C#N)CCC#N` (centres undefined), the Potency entry in [1], in experiment [2], in [3], in [4], in experiment [5] and in experiment [6] was “inactive” each time. Moreover, the Potency entry in experiment [7], in [8], in experiment [9], in [10], in experiment [11] and in experiment [12] was “inactive” each time. In addition, the Potency result in [13], in experiment [14], in [15], in experiment [16] and in experiment [17] was “inactive” throughout.

Regarding `CC1CN(c2ccccc2)NC1=O` (centres undefined), the Potency entry in experiment [1], in [2], in [3], in experiment [4], in experiment [5] and in experiment [6] was “inactive” in each case. Further, the Potency result in experiment [7], in experiment [8], in experiment [9], in experiment [10], in experiment [11] and in experiment [12] was “inactive” in each case. Also, the Potency entry in experiment [13], in experiment [14], in [15], in experiment [18] and in experiment [19] was “inactive” in each case.

With `CCCOCC(C)OCC(C)O` (centres undefined), the Potency entry in experiment [1], in experiment [2], in experiment [3], in [4], in experiment [5] and in [6] was “inactive” each time. Also, the Potency result in experiment [7], in experiment [8], in experiment [9], in [10], in experiment [11] and in experiment [12] was “inactive” throughout. In addition, the Potency entry in experiment [13], in experiment [14], in experiment [15], in experiment [16], in experiment [19] and in experiment [17] was “inactive” in each case.

Consider `O=[N+]([O-])c1cc(C2CCCCC2)c(O)c([N+](=O)[O-])c1`, for which the Potency was 19.3 µM (active) in [1], 13.6 µM (active) in experiment [20], 20.4 µM (active) in [6] and 20.4 µM (active) in experiment [8]. Also, the Potency entry in [4], in experiment [5], in [10], in [12], in [13] and in [19] was “inactive” throughout. For the same molecule, the Potency result in experiment [17] is “inactive”.

In the case of `CC(C)Cc1ccc(CC(=O)O)cc1`, the Potency entry in experiment [1], in experiment [2], in experiment [3], in [4], in [5] and in [6] was “inactive” each time. The Potency result in [7], in experiment [8], in experiment [9], in [10], in experiment [11] and in experiment [12] was “inactive” in each case. Further, the Potency entry in [13], in [14], in experiment [15], in [16], in [18] and in experiment [19] was “inactive” each time. The Potency entry in experiment [17] is “inactive”.

With `C[C@@H](NCCCc1cccc(C(F)(F)F)c1)c1cccc2ccccc12`, the values for the Potency in [1] and in experiment [11] were 29.8 µM (active) and 23.9 µM (active), respectively. Moreover, the Potency result in [20], in experiment [3], in [5], in [6], in experiment [7] and in experiment [9] was “inactive” in each case. For the same molecule, in experiment [12], the Potency result was “inactive”.

Consider `C[C@]12C(=O)OC(=O)[C@H]1[C@H]1C=C[C@@H]2C1`, for which the Potency result in [1], in [2], in experiment [3], in [4], in experiment [5] and in experiment [6] was “inactive” throughout. For the same molecule, the Potency entry in experiment [7], in experiment [8], in [9], in experiment [10], in [11] and in [12] was “inactive” each time. Also, the Potency result in [13], in experiment [14], in experiment [15], in experiment [16], in experiment [19] and in [17] was “inactive” in each case.
